Assay outcomes: PubChem, several laboratories
Anthrax LF inh2 = Bacillus anthracis LF protease inhibitors, primary screen, biochemical, multiplex microsphere, MLPCN library. Lethal factor (Bacillus anthracis), P15917. multiplex microsphere protease cleavage assay. inhibition, % at 10 µM. 0.12% of 360,000 active. AID 588501, 2011
Target sequence (P15917 whole entry, looked up): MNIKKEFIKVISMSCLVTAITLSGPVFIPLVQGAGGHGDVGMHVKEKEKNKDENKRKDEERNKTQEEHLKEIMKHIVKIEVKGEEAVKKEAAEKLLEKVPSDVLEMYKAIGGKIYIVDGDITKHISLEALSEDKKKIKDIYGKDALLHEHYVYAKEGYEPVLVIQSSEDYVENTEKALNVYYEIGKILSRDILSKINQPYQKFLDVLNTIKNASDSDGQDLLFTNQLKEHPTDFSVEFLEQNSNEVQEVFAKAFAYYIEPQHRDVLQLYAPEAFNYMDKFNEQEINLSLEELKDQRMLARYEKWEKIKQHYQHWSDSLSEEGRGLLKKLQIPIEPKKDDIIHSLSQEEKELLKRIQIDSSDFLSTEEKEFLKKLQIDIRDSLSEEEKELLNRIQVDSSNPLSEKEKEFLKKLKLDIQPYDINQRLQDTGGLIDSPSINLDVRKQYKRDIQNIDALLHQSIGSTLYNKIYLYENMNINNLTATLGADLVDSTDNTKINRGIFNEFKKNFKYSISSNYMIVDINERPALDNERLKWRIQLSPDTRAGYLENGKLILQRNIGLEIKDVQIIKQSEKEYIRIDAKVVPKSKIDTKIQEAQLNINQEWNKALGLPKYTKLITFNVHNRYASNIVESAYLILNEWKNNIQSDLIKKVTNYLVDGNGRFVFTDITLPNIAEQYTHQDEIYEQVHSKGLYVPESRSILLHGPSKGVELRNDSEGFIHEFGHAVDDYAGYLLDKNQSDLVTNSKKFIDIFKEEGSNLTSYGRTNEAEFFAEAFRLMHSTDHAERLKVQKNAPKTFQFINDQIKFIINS
BoNT-F LC inh = BoNT/F light chain protease inhibitors, primary screen, biochemical, flow cytometry, MLPCN library | Multiplex microsphere protease cleavage assay | 0.22% of 360,000 active | AID 588497, 2011 | inhibition, % at 10 µM | Botulinum neurotoxin type F light chain protease (Clostridium botulinum); in the data active = inhibition above about 35%, passing the limit was not always enough; inconclusive = no clear call, values can overlap the other calls
BH1578 lux ind = inducers of Vibrio cholerae quorum light production without autoinducers, primary screen, BH1578 luxS cqsA deficient, single point | V. cholerae BH1578 lux reporter, luminescence, 6 h | activation, % at 18.7 µM | AID 588436, 2011 | 0.16% of 350,000 active; in the data active = activation mostly above about 9.7%, no sharp cut-off; inconclusive = no clear call, values can overlap the other calls; inactive = mostly below about 3.7%
Autofluor counter = flagged as autofluorescent in microsphere protease counterscreen; compound autofluorescence counterscreen, microsphere flow cytometry; stronger effect = higher value; fluorescence intensity (concentration not given with the values); 3.1% of 360,000 active; AID 624483; in the data active = fluorescence intensity above about 16000; inconclusive = no clear call, values can overlap the other calls
BoNT A protease = BoNT/A light chain protease inhibitors, primary screen, biochemical, flow cytometry, MLPCN library. multiplex microsphere protease substrate cleavage. Botulinum neurotoxin type A light chain protease (Clostridium botulinum A str. ATCC 3502). AID 588499, 2011. 0.17% of 360,000 active. inhibition, % at 10 µM
Hits are given with their value; - = inactive; ? = inconclusive; . = no result given. An excerpt weighted towards active compounds, which were near 3.5% of everything screened. Cut-off read from the data, not from the text of the source, unless noted: active = inhibition above about 30%; inconclusive = no clear call, values can overlap the other calls; inactive = below that.

SMILES | Anthrax LF inh2 | BoNT-F LC inh | BH1578 lux ind | Autofluor counter | BoNT A protease
C=CCn1cccc(/C=C/C(=O)c2ccc(C(C)(C)C)cc2)c1=S | - | - | - | - | 29.9
CCCn1nnnc1NC(=O)c1cc(Cl)ccc1Cl | - | - | - | - | -
CCCOc1ccc(-c2nc(C#N)c(N3CCC(C(N)=O)CC3)o2)cc1 | - | - | - | 19961 | -
COc1ccc(-c2noc(CN3CCN(C(=O)c4cccs4)CC3)n2)c(OC)c1OC | - | - | - | - | -
CC(=O)n1nc(-c2ccc(Cl)cc2)nc1NCc1ccco1 | - | - | - | 21596 | -
N#Cc1cc[n+](CC(=O)c2ccc(NC(=O)c3ccccc3)cc2)cc1 | - | - | - | - | -
CCOc1cc(C(c2c(C)[nH][nH]c2=O)c2c(C)[nH][nH]c2=O)ccc1OC(=O)c1cccc([N+](=O)[O-])c1 | - | - | - | 19908 | -
COc1ccc(-c2cc(C(=O)N3CCCc4ccccc43)no2)cc1 | - | - | - | 22780 | ?
Cc1ncoc1C(=O)N1CCCC(N2CCN(c3cccc(C(F)(F)F)c3)CC2)C1 (configuration not stated) | - | - | - | - | -
c1ccc(-c2ccccc2OCCCN2CCOCC2)cc1 | - | - | - | - | -
FC(F)(F)c1cccc(Cn2nnnc2-c2ccc(Cl)cc2)c1 | - | - | - | 22919 | -
Cc1nnc(SCC(=O)Nc2cccc(Br)c2)s1 | - | - | - | - | -
O=C(C1CCC(=O)N1C1CCCC1)N1CCC2(CC1)OCCO2 (configuration not stated) | - | - | - | 20240 | -
CCOC(=O)c1ccc(N2C(=O)CC(N3CCCC(C)C3)C2=O)cc1 (configuration not stated) | - | - | - | 25079 | -
O=C(NC1CCCCC1)N1CCC(c2nc3ccccc3[nH]2)CC1 | - | - | - | 22032 | -
CCOC(=O)C(=O)NC1CCSC1=O (configuration not stated) | - | - | - | - | -
O=[N+]([O-])c1ccc(C2CCCC/C2=N\OCc2cccc(F)c2)c([N+](=O)[O-])c1 (configuration not stated) | - | - | - | 23769 | ?
O=C(CSCc1ccc(F)cc1)N1CCOCC1 | - | - | - | 20026 | -
O=C(c1ccco1)N1CCN(C(=O)c2sccc2-c2ccccc2)CC1 | - | - | - | 20729 | -
COc1cc(-c2nc3cnccc3n2C)cc(OC)c1OC | - | ? | - | - | -
O=C(NCCCN1CCOCC1)c1cc(S(=O)(=O)N2CCOCC2)ccc1Cl | - | - | - | - | -
CC(C)(C)C1N=C(c2ccc3ccccc3c2)OC1=O (configuration not stated) | - | - | - | - | -
O=S(=O)(NCC1(N2CCOCC2)CCCCC1)c1ccc(Cl)cc1C(F)(F)F | - | - | - | - | -
CC(Oc1ccc(Cl)cc1Cl)C(=O)NC1CCSC1=O (configuration not stated) | - | - | - | 22259 | -
Cc1cc(C)nc(SCC(=O)Nc2ncc3c(n2)CC(C)(C)CC3=O)n1 | - | - | - | 20783 | -
SMILES | Anthrax LF inh2 | BoNT-F LC inh | BH1578 lux ind | Autofluor counter | BoNT A protease
Cc1ccc(NC(=O)Cc2nnc(SCC(=O)c3ccc(Br)cc3)n2C)cc1 | - | - | - | 21836 | -
COc1cc(/C=N/n2nnnc2N)ccc1O | - | - | - | 23466 | -
c1cncc(Nc2nc(-c3ccncc3)cs2)c1 | - | - | - | 18714 | -
Cc1ccc(S(=O)(=O)CCC(=O)Oc2ccc(-c3nnco3)cc2)cc1 | - | - | - | - | -
CCn1c(=O)c(C(=O)Nc2ccccc2C)c(O)c2ccccc21 | - | - | - | 22484 | ?
CCOC(=O)c1cnc(-n2nc(C)cc2C)nc1NC1CCCC1 | - | ? | - | - | -
Cc1ccc(-n2c(N)c(C(=O)N3CCCCC3)sc2=S)cc1 | . | . | - | . | .
Cc1cccc(N2CCN(C(=O)c3cn(C)c(=O)c4c3c3ccccc3n4C)CC2)c1C | - | - | - | 23203 | -
COc1nc(C)cc(C)c1S(=O)(=O)c1ccccc1C | - | ? | - | - | -
Cc1ccc(F)c(S(=O)(=O)NC(=O)C2(C)CCN2C(=O)CCc2ccccc2)c1 (configuration not stated) | - | - | - | - | -
COC(=O)c1cc(-c2ccc(Br)cc2)on1 | - | - | - | - | -
COc1ccc(S(=O)(=O)N2Cc3ccccc3CC2C(=O)Nc2nccs2)cc1 (configuration not stated) | - | - | - | 23488 | -
Clc1ccccc1CSc1snnc1-c1ccccc1 | - | - | - | 20983 | ?
CCn1c(CCc2ccccc2)nnc1SCC(N)=O | - | 37.3 | - | - | -
CN(C)/C=N/c1c(C(=O)NCc2ccccc2)nnn1Cc1ccccc1 | - | - | - | 18876 | -
Cc1ccc(/C(N)=N/OC(=O)/C=C/c2ccccc2)cc1 | - | - | - | - | -
Cc1cnc(=O)[nH]c1SCc1cccc([N+](=O)[O-])c1 | - | - | - | - | -
O=C(Nc1cccc(F)c1)c1cc(S(=O)(=O)N2CCOCC2)cs1 | - | - | - | - | -
N#Cc1ccc(OCC(=O)N2CCN(c3ccc(C(F)(F)F)cn3)CC2)cc1 | - | - | - | - | -
Cc1ccc(C2CC(=O)c3cnc(N4CCc5ccccc5C4)nc3C2)cc1 (configuration not stated) | - | - | - | 19424 | ?
c1ccc(-c2nc(NCc3ccco3)c3oc4ccccc4c3n2)cc1 | - | - | - | 22249 | ?
O=C(O)CSc1ncnc2nc[nH]c12 | - | - | - | 20292 | -
COc1cc(Nc2ccc(S(N)(=O)=O)cc2)c([N+](=O)[O-])nc1[N+](=O)[O-] | - | - | - | - | -
O=C(Nc1c(C(=O)N2CCOCC2)cnn1-c1ccccc1)c1ccccc1F | - | - | - | - | -
CCn1c(=O)cc(OCC(=O)Nc2ccc3c(c2)OCCO3)c2ccccc21 | - | - | - | 19914 | -
SMILES | Anthrax LF inh2 | BoNT-F LC inh | BH1578 lux ind | Autofluor counter | BoNT A protease
CCC1S/C(=N/N=C/c2ccco2)N(Cc2ccccc2C)C1=O (configuration not stated) | 40.7 | ? | - | - | ?
CCOc1ccc(NC(=O)CSc2nnc(-c3ccccn3)n2N)cc1 | - | - | - | - | -
COc1ccc(CCC(=O)N2CCC3(CC2)OCCO3)cc1 | - | - | - | 16327 | -
Cc1ccc(/C=N/NS(=O)(=O)c2ccc([N+](=O)[O-])cc2)o1 | - | - | - | - | -
CN(C)N=Nc1ccc(S(=O)(=O)N2CCSC2C(=O)O)cc1 (configuration not stated) | - | - | - | 25952 | ?
CCc1nn2c(=O)cc(COC(=O)c3cc(Cl)c(OC)c(OC)c3)nc2s1 | - | - | - | - | -
Cc1cc(C(=O)OCC(=O)N2CCC(C)CC2)c2ccccc2n1 | - | - | - | - | -
CSc1ccc(C#N)cc1NC(=O)c1ccccc1 | - | - | - | - | -
Cc1nnc(SCc2ccc(F)cc2)s1 | - | ? | . | - | -
